Measured values: PubChem BioAssay (EPA / NIEHS)
The source holds several records for some structures; these can differ, active in one and inactive in another. Calls of active or inactive are those of the source. The calls were made as follows: active = hit-call score of the fitted dose curve at least 0.9, where 1 is the maximum; inactive = score below 0.9.

Test: ATG_VDRE_CIS: Attagene CIS-FACTORIAL HepG2 Assay for human Vitamin D Receptor Element (VDRE) (AID 2282968)
Conditions: HepG2 VDRE cis-reporter transcription, actives raise or lower the signal
Experimental: ATG_CIS is a cell-based, multiplexed-readout assay that uses HepG2, a human liver cell line, with measurements taken at 24 hours after chemical dosing in a 24-well plate.ATG_VDRE_CIS is one of 52 assay component(s) measured or calculated from the ATG_CIS assay. It is designed to make measurements of mRNA induction, a form of inducible reporter, as detected with fluorescence intensity signals by Reverse transcription polymerase chain reaction (RT-PCR) and Capillary electrophoresis technology.Data from the assay component ATG_VDRE_CIS was analyzed into 1 assay endpoint. This assay endpoint, ATG_VDRE_CIS, was analyzed with bidirectional fitting relative to DMSO as the negative control and baseline of activity. Using a type of inducible reporter, measures of mRNA for gain or loss-of-signal activity can be used to understand the reporter gene at the transcription factor-level as they relate to the gene VDR. Furthermore, this assay endpoint can be referred to as a primary readout, because this assay has produced multiple assay endpoints where this one serves a reporter gene function. To generalize the intended target to other relatable targets, this assay endpoint is annotated to the nuclear receptor intended target family, where the subfamily is non-steroidal.
Human liver HepG2 cells are transiently transfected with multiple reporter transcription units (MRTUs) in 6-well plates using FuGene 6 reagent (Roche; 3 ml FuGene/1 mg DNA). The MRTU constructs are regulated by a cis-regulating element (promoter). […] A major difference between the CIS and TRANS system is that in CIS activities of endogenous TFs are measured, whereas the TRANS assay evaluates changes in activities of exogenous, chimeric NR-Gal4 proteins. […] At the end of 24 hour incubation, total RNA was isolated using TriZol reagent (Invitrogen). The isolated RNA is then reverse-transcribed using oligo(dT) primer and Mo-MLV reverse transcriptase (Invitrogen) with DNAse I (Ambion) treatment for 30 min. The one-tenth of the produced cDNA was amplified by PCR using Taq DNA polymerase (Invitrogen) and two reporter sequence-specific primers. The PCR products were fluorescently labeled by primer extension with 6-arboxyfluorescein (6-FAM) 5'-labeled reporter sequence-specific primer (2 min at 95 C, 20 s at 68 C and 10 min at 72 C) and these products were digested with 5U of HpaI (New England Biolabs) for 2h at 37 C. The fragments were purified using Qiaquick PCR columns (Qiagen), analyzed on an ABI 3130xL genetic analyzer (Applied Biosystems) with peak positions identified by using a set of X-rhodamine (ROX)-labeled MapMarker1000 molecular weight standards (BioVentures). The raw capillary electrophoresis data was processed using Attagraph software (Attagene).

Structure (SMILES)	outcome	AC50
O=[N+]([O-])c1c2ccccc2cc2ccccc12	inactive	–
C=CCc1ccccc1O	inactive	–
CN(C)C(=S)S	inactive	–
Cc1cc(C(C)(C)c2ccc(O)c(C)c2)ccc1O	–	13.7 µM (active)
CC(C)(C1CCC(O)CC1)C1CCC(O)CC1 (stereo not given)	inactive	–
Nc1nc(=S)[nH][nH]1	inactive	–
C=C(C)C(=O)OCCCCOC(=O)C(=C)C	inactive	–
O=[N+]([O-])c1cc([As](=O)(O)O)ccc1O	inactive	–
O=C(O)CC(O)(CC(=O)O)C(=O)O	inactive	–
Cc1cc(C)cc(C)c1	inactive	–
C1CCC(C2CCCCC2)CC1	inactive	–
CC(C)N(C(=O)CCl)c1ccccc1	–	51.7 µM (active)
CCCCCCCCCCBr	inactive	–
Nc1c(Oc2ccccc2)cc(O)c2c1C(=O)c1ccccc1C2=O	–	15 µM (active)
CC(C)(C)c1cc([N+](=O)[O-])cc(C(C)(C)C)c1O	–	3.16 µM (active)
CS(=O)(=O)c1ccc(C(=O)C2C(=O)CCCC2=O)c(Cl)c1COCC(F)(F)F	inactive	–
CC(C)(c1ccc(O)c(-c2ccccc2)c1)c1ccc(O)c(-c2ccccc2)c1	–	2.93 µM (active)
CCCCC(CC)COC(=O)Cl (stereo not given)	inactive	–
CCOC(=O)C(SP(=S)(OC)OC)c1ccccc1 (stereo not given)	inactive	–
CC1(C)[C@H](C(=O)O[C@H](C#N)c2cccc(Oc3ccccc3)c2)[C@@H]1/C=C(\Cl)C(F)(F)F	inactive	0.502 µM (active)

Structure (SMILES)	outcome	AC50
Brc1ccc(Oc2c(Br)cc(Br)cc2Br)c(Br)c1	inactive	–
O=S(=O)(Oc1ccc(Cl)cc1)c1ccc(Cl)cc1	–	10.4 µM (active)
O=C(N[C@H]1CN2CCC1CC2)c1ccc2c(c1)OCCO2	inactive	–
CCCCCCCCCCCCCl	inactive	–
O=C(CCl)Nc1ccccc1	–	43.7 µM (active)
Clc1cccc(Cl)c1	inactive	–
CC(=Cc1ccccc1)[N+](=O)[O-]	inactive	–
CCCSP(=S)(OCC)Oc1ccc(Cl)cc1Cl (stereo not given)	inactive	–
OC[P+](CO)(CO)CO	inactive	–
C#CCOC(=O)/C=C(C)/C=C/CC(C)CCCC(C)C (stereo not given)	inactive	–
CCCCN(CCCC)C(=S)S	–	24.3 µM (active)
Clc1cc(C(Cl)(Cl)Cl)cnc1Cl	inactive	–
CCCCOP(=O)(CCCC)OCCCC	–	17.7 µM (active)
CCCCN(CCCCO)N=O	inactive	–
Clc1ccc(C(Cl)(Cl)Cl)cn1	inactive	–
CC(C=O)Cc1ccc2c(c1)OCO2 (stereo not given)	–	12.8 µM (active)
O=S(=O)(C(Cl)(Cl)Cl)C(Cl)(Cl)Cl	–	16.7 µM (active)
c1ccc2sc(SNC3CCCCC3)nc2c1	inactive	–
N#Cc1ccncc1	inactive	–
